structure (smiles),measurement,setting,value
CC(C)C(=O)N[C@@H]1CCN(C(=O)Nc2nc3c(s2)-c2nc(-c4ccccc4Cl)ncc2CC3)C1 [BI00047804],Kinases covered,NEK5,NEK5
CCOc1ccc2c(-c3ccnc(Nc4cc(OC)cc(C(F)(F)F)c4)n3)cnn2n1 [GW807982X],Kinases covered,NEK6,NEK6
COc1cc2ncn(-c3cc(O[C@H](C)c4ccccc4Cl)c(C(N)=O)s3)c2cc1OC [GSK237701A],Kinases covered,NEK9,NEK9
C[C@@H](Oc1cc(-n2cnc3ccc(OC4CCN(C)CC4)cc32)sc1C(N)=O)c1ccccc1Cl [GSK579289A],Kinases covered,NEK9,NEK9
Cc1cn(-c2cc(NC(=O)c3ccc4c(c3)CN(c3cncnc3)C[C@@H]4C)cc(C(F)(F)F)c2)cn1 [D2202-1],Kinases covered,NTRK2,NTRK2
CC(=O)c1cccc(NC(=O)NC2CCN(c3ccnc(Nc4ccc(F)cc4)n3)C2)c1 (stereo not drawn) [GSK1379710],Kinases covered,NTRK3,NTRK3
COc1ccccc1-c1cc(/C=C2\C(=O)Nc3ncc(Br)cc32)cc(Br)c1O [GW442130X],Kinases covered,NTRK3,NTRK3
C[C@@H]1CCNC(=O)c2cc3ccc(C(=O)Nc4nc5ccccc5n4CCCN(C)C)cc3n21 [BI00645435],Kinases covered,NUAK2,NUAK2
CCC(=O)Nc1cccc(Oc2nc(Nc3ccc(N4CCN(C)CC4)cc3OC)ncc2Cl)c1 [WZ4003],Kinases covered,NUAK2,NUAK2
